Reference: PubChem BioAssay AID493231 (Broad Institute, 2011)
Potency and affinity values are given separately. The source made the active and inactive calls. No rule for the calls is given here.

What follows are compounds tested against Acyl-homoserine lactone acylase PvdQ (Pseudomonas aeruginosa (strain ATCC 15692 / DSM 22644 / CIP 104116 / JCM 14847 / LMG 12228 / 1C / PRS 101 / PAO1)) (UniProt Q9I194) (assay: PvdQ acylase enzyme activity blockers – biochemical, fluorescence, plate reader and imaging, cherry-picks, dose response (AID 493231;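 also: more negative values mean stronger inhibition of the acylase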)). Conditions: purified PvdQ acylase, fluorogenic substrate; series mostly up to 10 µM.
Sequence of Acyl-homoserine lactone acylase PvdQ (Pseudomonas aeruginosa (strain ATCC 15692 / DSM 22644 / CIP 104116 / JCM 14847 / LMG 12228 / 1C / PRS 101 / PAO1)) (Q9I194 whole entry, looked up): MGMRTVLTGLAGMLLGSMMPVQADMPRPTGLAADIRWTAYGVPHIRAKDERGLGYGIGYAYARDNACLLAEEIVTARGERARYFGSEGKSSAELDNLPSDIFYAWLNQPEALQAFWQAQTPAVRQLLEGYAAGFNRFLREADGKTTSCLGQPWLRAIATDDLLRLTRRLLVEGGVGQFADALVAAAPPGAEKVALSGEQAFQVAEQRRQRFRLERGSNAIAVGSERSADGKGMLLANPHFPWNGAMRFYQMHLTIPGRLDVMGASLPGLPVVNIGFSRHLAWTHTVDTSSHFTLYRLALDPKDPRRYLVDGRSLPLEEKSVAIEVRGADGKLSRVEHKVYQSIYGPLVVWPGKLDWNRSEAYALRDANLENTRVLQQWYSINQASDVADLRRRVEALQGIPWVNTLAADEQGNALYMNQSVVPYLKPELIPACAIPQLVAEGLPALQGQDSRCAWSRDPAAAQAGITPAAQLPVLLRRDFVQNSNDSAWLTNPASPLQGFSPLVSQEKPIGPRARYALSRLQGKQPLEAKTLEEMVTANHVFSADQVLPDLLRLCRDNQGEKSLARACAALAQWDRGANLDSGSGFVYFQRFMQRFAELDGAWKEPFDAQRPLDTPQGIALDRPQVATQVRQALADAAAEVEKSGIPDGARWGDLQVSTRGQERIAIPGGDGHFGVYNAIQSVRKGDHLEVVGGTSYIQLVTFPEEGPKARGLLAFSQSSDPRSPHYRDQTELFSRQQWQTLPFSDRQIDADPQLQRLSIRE

outcome, inactive:
CCCN(c1nc(C)cc(OC)n1)S(=O)(=O)c1ccccc1
CSCCC(NC(=O)c1ccc([N+](=O)[O-])cc1Cl)C(=O)OCC(=O)N(C)C (stereo unspecified)
CC1CC(Nc2ccccc2)c2ccccc2N1C(=O)c1ccco1 (stereo unspecified)
CC(C)Cn1nc(C(=O)Nc2nnc(C3CC3)s2)c2ccccc2c1=O
CN(C)CCN(C(=O)C1=COCCO1)c1nc2ccc(Cl)cc2s1
O=c1oc(-c2ccc(F)cc2)nc2ccsc12
O=C(c1ccc(-c2ccccc2)cc1)C1CCCN(C(=O)c2cncs2)C1 (stereo unspecified)
CC(=O)N/C(=N/c1nc(C)cc(C)n1)Nc1ccc(C)cc1C
Cc1ccc(-c2nc3ccsc3c(=O)o2)cc1
Cc1cc(C(=O)Nc2ccc(F)c(Cl)c2)on1
Cc1cc(C)n2c(SCC(=O)Nc3ccc(F)cc3)nnc2n1
CCOC(=O)c1ccc(N2Cc3ccccc3C2=NC(=O)c2ccncc2)cc1
CC(NC(=O)C1CCCN(C(=O)c2ccc(Cl)cc2)C1)c1cccc(C(F)(F)F)c1 (stereo unspecified)
COc1ccccc1C1CCN(C(=O)C2CCCCC2)CC1
CCOC(=O)c1[nH]c2c(c1C)C(=O)CC(c1ccco1)C2 (stereo unspecified)
Cn1c(=O)c2[nH]c(-c3ccccc3)c(O)c2n(C)c1=O
